Rows were chosen to be rich in hits. Some 9.4% of all compounds tested hit in one or more screens of this group.
SMN2 splice up = increases expression of the SMN2 splice variant; HEK293 SMN2-luciferase splicing reporter, luminescence, 30-36 h; Potency, µM (titrated, usually from 46.1 µM), for the others: at the top dose activity change, positive = activation, hits mostly activators; 210,000 tested, 2.8% active; also: % of control where 0% means no effect; nearly all actives have a fitted effect of over 55% in size
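HEK293 cells carry an SMN2 […]–luciferase reporter in which exon 7 inclusion puts luciferase in frame. Cells were plated 10-12 h before compound addition, then incubated 30-36 h at 37C. ONE-Glo luminescence was read; sodium butyrate at 4.5 mM final served as control.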
FLuc counter = firefly luciferase modulation, counter-screen for miR-21 project; Potency, µM (highest dose often 57.5 µM), for the others: at the top dose activity change, negative = inhibition, actives largely listed as inhibitors; P08659; 360,000 tested, 6.9% active; AID 588342; purified FLuc, Km substrates, luminescence inhibition;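 also: plate controls were vehicle for no effect and reference inhibitor for full effect; nearly all actives have a fitted effect of over 55% in size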
Target sequence (P08659 whole entry, looked up): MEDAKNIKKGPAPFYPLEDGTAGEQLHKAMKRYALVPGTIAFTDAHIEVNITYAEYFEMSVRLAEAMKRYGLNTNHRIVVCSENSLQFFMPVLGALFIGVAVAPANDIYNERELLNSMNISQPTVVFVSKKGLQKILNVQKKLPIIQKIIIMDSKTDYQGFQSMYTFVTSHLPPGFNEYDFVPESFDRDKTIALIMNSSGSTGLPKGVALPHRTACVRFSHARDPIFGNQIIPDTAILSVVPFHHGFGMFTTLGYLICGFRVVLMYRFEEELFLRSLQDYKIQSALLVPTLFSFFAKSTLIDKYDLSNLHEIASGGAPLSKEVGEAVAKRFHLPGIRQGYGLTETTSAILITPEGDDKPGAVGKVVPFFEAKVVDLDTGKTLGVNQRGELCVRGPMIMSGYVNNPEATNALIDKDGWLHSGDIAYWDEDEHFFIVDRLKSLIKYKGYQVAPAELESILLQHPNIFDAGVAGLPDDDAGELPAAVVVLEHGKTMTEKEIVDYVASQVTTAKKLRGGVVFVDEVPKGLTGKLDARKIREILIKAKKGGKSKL
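Purified P. pyralis luciferase (10nM final) with 10uM D-luciferin and 10uM ATP (Km levels) in 50mM Tris acetate pH 7.5, 10mM Mg acetate, 0.01% Tween-20, 0.05% BSA; qHTS 6-point titration, ~60 µM downward; luminescence read.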
ELG1 genotox = genotoxicity induction in ELG1-luciferase HEK293T cells | HEK293T ELG1-luciferase reporter, luminescence, 16 h | Potency, µM (series often up to 46 µM), for inactives: at the highest dose activity change, positive = activation, actives largely listed as activators | 330,000 tested, 1.3% active; also: % of control where 0% means no effect; nearly all actives have a fitted effect of over 60% in size
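Quantitative HTS format in 1536-well plates. HEK293T ELG1-luciferase reporter cells receive test compound and are incubated 16 hr at 37 °C, 5% CO2; ONE-Glo added, 30 min room temperature, then luminescence read.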
NPC1 promoter act = activators of NPC1 promoter; Huh7 NPC1 promoter luciferase reporter, 24 h; 320,000 tested, 2.4% active; Potency, µM (highest dose often 9.22 µM), without a hit: at the top dose activation, hits mostly activators; AID 485313; also: % of control where 0% means no effect; nearly all actives have a fitted effect of over 60% in size
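Readout is luciferase luminescence, reflecting NPC1 promoter activation in stably transfected Huh7 cells after 24 h compound exposure at 37 °C in reduced-serum medium with 10% FBS.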
Rab9 promoter act = Rab9 promoter activation; Huh7 Rab9 promoter-luciferase reporter, luminescence, 24 h; Potency, µM (titrated, usually from 9.22 µM), inactives show at the highest dose activation, negative = inhibition, most hits filed as activators; 320,000 tested, 2.8% active; also: % of control where 0% means no effect; nearly all actives have a fitted effect of over 60% in size
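Stable Rab9-luc Huh7, 1500 cells/well, 2 h settle; cmpd in DMSO, 24 h, 37 °C/5% CO2; luciferase reagent 10 min RT; luminescence.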
ELG1 DNA repair = ELG1-dependent DNA repair inhibition. Potency, µM (series often up to 46.1 µM), for the others: at the top dose activity change, negative = inhibition, hits mostly inhibitors. HEK293T ELG1-luciferase reporter, luminescence, 16 h; DNA damage induced by 5-fluorouridine. 330,000 tested, 2.3% active; also: % is scaled to controls: 0 for no effect and ±100 for the full control effect; nearly all actives have a fitted effect of over 55% in size
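HEK293T cells expressing luciferase-tagged ELG1 (2,000/well) received 5-Fluorouridine plus compound or DMSO for 16 hr at 37 °C. Luciferase was read by ONE-Glo luminescence after 30 min at room temperature.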
Numbers without * were called inactive. Calls follow the shape of the dose curve; as a rule, active = well fitted curve in the direction sought with a large enough effect; inconclusive = small, poorly fitted or top-dose-only effect, or another doubt; inactive = no such curve, though single readings can be large; an effect the other way counts as inactive or inconclusive. Potency is read from the fitted curve at half-maximal effect.

How did Cc1cccc(CSCCNC(=O)CCSc2ccccc2)c1 do in these assays?
SMN2 splice up: -21%; FLuc counter: -19%; ELG1 genotox: 2%; NPC1 promoter act: -3%; Rab9 promoter act: -10%; ELG1 DNA repair: -1%

What do the screens show for `CCC(Sc1nncn2c1cc1oc(C)cc12)C(=O)Nc1ccc(F)cc1` (centres undefined)?
FLuc counter: -1%

Results for O=C(N/N=C\c1cccc(Cl)c1)c1ccc(Cn2cc(Br)c([N+](=O)[O-])n2)o1 ?
SMN2 splice up: -35%; FLuc counter: 5.4µM*; ELG1 genotox: -1%; NPC1 promoter act: 1%; Rab9 promoter act: -2%; ELG1 DNA repair: inconclusive

How did COc1ccc(OCc2ccc(/C=N\NC(=O)c3sccc3C)o2)cc1 do in these assays?
FLuc counter: 27µM*; ELG1 genotox: 13%; NPC1 promoter act: inconclusive; Rab9 promoter act: inconclusive; ELG1 DNA repair: inconclusive

How did CN(C)c1ccc(/C=N/N2C(=O)c3ccccc3C2=O)cc1 do in these assays?
FLuc counter: 0.43µM*; ELG1 genotox: 7%; NPC1 promoter act: 0%; Rab9 promoter act: 10%; ELG1 DNA repair: -1%

How did COc1ccccc1-c1c(C)nn2c(-c3ccccc3)cc(-c3ccccc3)nc12 do in these assays?
SMN2 splice up: -7%; FLuc counter: 1%

Results for CC1CCC/C(=C\Nc2ccc(C(=O)O)cc2)C1=O (centres undefined) ?
FLuc counter: 4.8µM*; ELG1 genotox: inconclusive; NPC1 promoter act: inconclusive; Rab9 promoter act: inconclusive; ELG1 DNA repair: inconclusive

How did Cc1ccc(/C=N\NC(=O)COc2ccc(C)cc2[N+](=O)[O-])cc1 do in these assays?
SMN2 splice up: -9%; FLuc counter: 1%; ELG1 genotox: 6%; NPC1 promoter act: 8%; Rab9 promoter act: -4%; ELG1 DNA repair: -5%

How did O=C(O)COc1ccc(/C=C/c2nc(-c3ccccc3O)n[nH]2)cc1 do in these assays?
FLuc counter: 11µM*; ELG1 genotox: -6%; NPC1 promoter act: -5%; Rab9 promoter act: -2%; ELG1 DNA repair: -21%

How did CCn1nnc(NC(=O)c2ccc(Br)o2)n1 do in these assays?
FLuc counter: -5%; ELG1 genotox: -2%; NPC1 promoter act: 2%; Rab9 promoter act: 0%; ELG1 DNA repair: inconclusive

How did COc1cccc(CNC(=O)CCc2c(C)c3ccc(O)c(C)c3oc2=O)c1 do in these assays?
SMN2 splice up: -10%; FLuc counter: 3%

Results for O=C(Nc1ccc(NC(=O)c2ccc(Cl)cc2Cl)cc1)c1cccs1 ?
FLuc counter: -2%; ELG1 genotox: 15%; NPC1 promoter act: -3%; Rab9 promoter act: 5%; ELG1 DNA repair: -3%

How did CCOC(=O)C1CCCN(C(=O)CC(C)c2ccccc2)C1 (centres undefined) do in these assays?
SMN2 splice up: inconclusive; FLuc counter: inconclusive; ELG1 genotox: inconclusive; NPC1 promoter act: 2.8µM*; Rab9 promoter act: 2µM*; ELG1 DNA repair: inconclusive

How did COc1ccc(CNc2ccc(C(=O)O)cc2)cc1 do in these assays?
SMN2 splice up: 1%; FLuc counter: 7.6µM*; ELG1 genotox: 4%; NPC1 promoter act: 25%; Rab9 promoter act: 23%; ELG1 DNA repair: inconclusive

Results for COc1ccc2[nH]cc(CCNc3ncnc4ccc(-c5ccccc5C#N)cc34)c2c1 ?
SMN2 splice up: -10%

What do the screens show for `CCn1c(-c2cc(-c3ccc(C)cc3)nc3ccccc23)n[nH]c1=S`?
SMN2 splice up: 5%; FLuc counter: 6.7µM*; ELG1 genotox: 7%; NPC1 promoter act: 9%; Rab9 promoter act: 9%; ELG1 DNA repair: -4%

How did CCOC(=O)c1ccccc1NC(=O)c1ccc2c(Cl)c3c(nc2c1)CCC3 do in these assays?
SMN2 splice up: 8%; FLuc counter: 5.4µM*

Results for CCOc1ccccc1OCCCOc1ccc(C)cc1Cl ?
FLuc counter: 11µM*; ELG1 genotox: 6%; NPC1 promoter act: 27%; Rab9 promoter act: inconclusive; ELG1 DNA repair: inconclusive

What do the screens show for `FC(F)(F)c1cnc(-c2cnc3c(-c4ccc(Cl)cc4)cnn3c2)c(Cl)c1`?
SMN2 splice up: 4%; FLuc counter: -3%; ELG1 genotox: -1%; NPC1 promoter act: -3%; Rab9 promoter act: -3%; ELG1 DNA repair: 6%

Results for COc1cc(OC)cc(-c2nc3nc(C)c(CCC(=O)Nc4ccc(F)cc4F)c(C)n3n2)c1 ?
SMN2 splice up: -3%; FLuc counter: -8%

Results for Cc1cc(NC(=O)CSc2nc3c(sc4ccccc43)c(=O)n2CCc2ccccc2)n[nH]1 ?
SMN2 splice up: 27%; FLuc counter: 0%; ELG1 genotox: inconclusive; NPC1 promoter act: 0%; Rab9 promoter act: 0%; ELG1 DNA repair: inconclusive

How did CCOC(=O)C1CCN(C(=O)c2cc(COc3ccc(OC)c4ccccc34)on2)CC1 do in these assays?
FLuc counter: 15µM*; ELG1 genotox: inconclusive; NPC1 promoter act: inconclusive; Rab9 promoter act: 3.5µM*; ELG1 DNA repair: inconclusive

What do the screens show for `COCCN(C(=O)c1ccco1)c1nnc(-c2ccc(F)cc2)s1`?
SMN2 splice up: inconclusive; FLuc counter: inconclusive; ELG1 genotox: 10%; NPC1 promoter act: 28%; Rab9 promoter act: inconclusive; ELG1 DNA repair: inconclusive

What do the screens show for `COc1ccc(-c2cc(C(=O)Oc3ccc([N+](=O)[O-])cc3)c3ccccc3n2)cc1`?
SMN2 splice up: inconclusive; FLuc counter: 5.4µM*; ELG1 genotox: 13%; NPC1 promoter act: 15%; Rab9 promoter act: 22%; ELG1 DNA repair: inconclusive

Results for COc1ccc(NC(=O)CN(C)C2CCCCC2)c([N+](=O)[O-])c1 ?
SMN2 splice up: -10%; FLuc counter: -5%; ELG1 genotox: 0%; NPC1 promoter act: 2%; Rab9 promoter act: -4%; ELG1 DNA repair: 8%

Results for Cc1cccc(-n2ncc3c(NCCN4CCOCC4)ncnc32)c1 ?
SMN2 splice up: -9%; FLuc counter: inconclusive; ELG1 genotox: 0%; NPC1 promoter act: 26%; Rab9 promoter act: 29%; ELG1 DNA repair: 8%

What do the screens show for `COc1ccc(C(=O)NNC(=O)C(Cc2ccc(O)cc2)NC(=O)c2ccccc2NC(=O)c2ccc(OC)cc2)cc1` (centres undefined)?
FLuc counter: inconclusive; ELG1 genotox: 0%; NPC1 promoter act: -1%; Rab9 promoter act: -5%; ELG1 DNA repair: inconclusive

What do the screens show for `CC(O)c1nc2ccccc2n1C/C=C/c1ccccc1` (centres undefined)?
SMN2 splice up: -36%; FLuc counter: 4%; ELG1 genotox: 4%; NPC1 promoter act: -2%; Rab9 promoter act: -3%; ELG1 DNA repair: 13%

Results for Cc1nnc2n(Cc3ccccc3)c(=O)c3c4c(sc3n12)CCCC4 ?
SMN2 splice up: 8%; FLuc counter: 0%; ELG1 genotox: 1%; NPC1 promoter act: 7%; Rab9 promoter act: 4%; ELG1 DNA repair: 3%

How did CN1CCN(CCCNC(=O)c2cnn(-c3ccccc3)c2-n2cccc2)CC1 do in these assays?
SMN2 splice up: 2%; FLuc counter: -2%

Results for Cc1ccccc1OCc1nc2c3cnn(-c4ccccc4Br)c3ncn2n1 ?
SMN2 splice up: 1%; FLuc counter: inconclusive

What do the screens show for `CCN(Cc1cc(=O)[nH]c2ccccc12)C(=O)c1ccc(C)cc1`?
FLuc counter: -8%; ELG1 genotox: 4%; NPC1 promoter act: 1%; Rab9 promoter act: -3%; ELG1 DNA repair: 7%
